59 compounds from PubChem BioAssay AID1851 (National Center for Advancing Translational Sciences (NCATS), 2009) can be followed below.

SMILES strings stand for the structures. Screen size: about 16,000 compounds; about 5,100 (32%) were called active. Another 25% or so got no clear call; they are omitted. Calls come from the whole dose curve; as a rule, active = well fitted curve in the direction sought with a large enough effect; inconclusive = small, poorly fitted or top-dose-only effect, or effect the other way; inactive = no such curve, though single readings can be large or run the other way. This is one part of the list.
% is set by controls: 0 for no effect and ±100 for the full control effect.

The target of this assay is Cytochrome P450 3A4 (Homo sapiens) (UniProt P08684). As to the kind of experiment: Cytochrome panel assay with activity outcomes. The following applies: recombinant CYP, pro-luciferin dealkylation, luminescence, p450-cyp3a4; series mostly up to 57.1 µM; activity, negative = inhibition: at the top concentration.
Chain of Cytochrome P450 3A4 (Homo sapiens) (P08684 whole entry, looked up): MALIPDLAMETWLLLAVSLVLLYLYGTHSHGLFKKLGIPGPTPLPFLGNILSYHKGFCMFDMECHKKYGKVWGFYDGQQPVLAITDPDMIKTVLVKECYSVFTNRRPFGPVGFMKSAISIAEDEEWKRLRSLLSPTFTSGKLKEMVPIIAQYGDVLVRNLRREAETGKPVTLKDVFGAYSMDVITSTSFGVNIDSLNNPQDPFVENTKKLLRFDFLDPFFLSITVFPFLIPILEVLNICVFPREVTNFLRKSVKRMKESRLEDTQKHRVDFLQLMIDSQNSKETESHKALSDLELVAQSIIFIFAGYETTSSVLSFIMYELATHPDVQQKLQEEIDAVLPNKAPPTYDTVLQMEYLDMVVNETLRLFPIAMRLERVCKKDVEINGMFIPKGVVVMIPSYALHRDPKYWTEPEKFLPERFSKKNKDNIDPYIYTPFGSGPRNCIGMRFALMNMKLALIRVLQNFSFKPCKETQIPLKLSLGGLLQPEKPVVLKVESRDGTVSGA
Regarding `Nc1cc(S(=O)(=O)O)cc2ccc(S(=O)(=O)O)cc12`, the activity, negative = inhibition was -1.64% [at 11.4 µM] (inactive). The term AC50 denotes the midpoint of the concentration-response curve, whichever way the signal moves. In the case of `CCNC(=O)CC1C(=O)N(c2ccc(F)cc2)C(=O)N1CCc1ccc(OC)cc1` (centres undefined), the AC50 was 7.08 µM (active). Consider `O=C(NN1C(=O)c2ccccc2C1=O)C1CCCCC1`, for which the “activity, negative = inhibition” value was -9.94% (inactive). Turning to `Cc1noc(NS(=O)(=O)c2ccc(NC(=O)CC34CC5CC(CC(Br)(C5)C3)C4)cc2)c1C`, the half-maximal activity concentration (AC50) is 6.31 µM (active).

`O=C(O)c1ccccc1N/N=C\c1ccnc2ccccc12`: the activity, negative = inhibition was -0.0882% [at 2.29 µM] (inactive). On the same count and under the same terms, next, `N#Cc1ccc(-c2ccccc2)nc1SCC(=O)c1cccc(Cl)c1`: 21.1% (inactive); `O=S(=O)(O)c1cc(O)c2c(O)c(N=Nc3cccc4ccccc34)c(S(=O)(=O)O)cc2c1`: -11.8% [at 11.4 µM] (inactive).

Regarding `CCOc1cc2[nH]c(=O)n(CCCC(=O)NCc3ccc(OC)cc3)c(=O)c2cc1OCC`, the AC50 is 2.51 µM (active).

Take `CCN(CC)c1ccc(/C=N/Nc2nc(C)cc(=O)[nH]2)cc1`: the AC50 was 14.1 µM (active).

For `CN(Cc1ccccc1)S(=O)(=O)c1ccc(OCC(=O)N2CCOCC2)cc1`, the “activity, negative = inhibition” value is -0.529% (inactive).

Consider `CCN(CC)c1ccc(NC(=O)c2cnn(CC)c2)cc1`, for which the AC50 entry was “inactive”.

In the case of `O=C(CSc1nc2ccccc2s1)c1sc2sc3ccccc3[n+]2c1O`, the activity, negative = inhibition was -12.2% [at 11.4 µM] (inactive). Still for that read-out and setting: next, `NC(N)=Nc1ccc(Cl)cc1`: -4.16% (inactive).

As to `Cc1ccc(NC(=O)CCC(=O)c2ccc(F)cc2)cc1Cl`, the AC50 was 12.6 µM (active). Same read-out and setting: next, `COC(=O)C1=C(NC(=O)c2cccs2)CCS1`: 15.8 µM (active); `CCOc1ccc(CCNC(=O)C2CCN(S(=O)(=O)CC)CC2)cc1OCC`: 7.08 µM (active). For the compound `O=C(CSC1CC(=O)N(CC(c2ccccc2)c2ccccc2)C1=O)Nc1ccc(Cl)cc1` (centres undefined), the half-maximal activity concentration (AC50) was 8.91 µM (active). `COCCCN=CC1=C(O)CC(C)(C)CC1=O`: the “activity, negative = inhibition” value is 3.18% (inactive). On the same count and under the same terms, next, `COC(=O)CSc1ncc(OC)c(OC)n1`: -5.02% (inactive). As to `Cc1cc(C)nc(NN2C(=O)/C(=C/c3ccccc3)SC2=S)n1`, the “activity, negative = inhibition” value was -9.13% (inactive). Regarding `CC(C)C(NS(=O)(=O)c1cccc2nsnc12)C(=O)N1CCc2ccccc2C1` (centres undefined), the AC50 was 7.08 µM (active). Regarding `COc1ccccc1C1/C(=C(/O)c2ccccc2)C(=O)C(=O)N1CCO` (centres undefined), the “activity, negative = inhibition” value was -5.34% (inactive). The same measure, in the same setting: the value for `COc1ccc([N+](=O)[O-])cc1COc1ccc2c(-c3ccccc3)cc(=O)oc2c1` was -22.6% (inactive). As for `CCCCc1cc2ccccc2c(OCCN(C)C)n1`, the activity, negative = inhibition was -17.9% [at 25.6 µM] (inactive). `COCCn1c(=O)c(C)nc2cncnc21`: the AC50 was 12.6 µM (active). As for `O=C1/C(=C/c2cccnc2)SC(=S)N1Cc1ccco1`, the AC50 was 1 µM (active). Same read-out and setting: next, `COc1ccc(C(=O)NCC(=O)OCc2cccc(Br)c2)cc1`: 7.94 µM (active). `COc1ccc(C=NC(CO)C(O)c2ccc([N+](=O)[O-])cc2)cc1` (centres undefined): the AC50 was 10 µM (active). `Cc1cc(-c2ccc(/C=N/n3cnnc3)o2)c([N+](=O)[O-])cc1C`: the “activity, negative = inhibition” value is 16.7% (inactive). The same measure, in the same setting: next, `OCC1CCCN(Cc2ccc(-c3ccccc3)cc2)C1` (centres undefined): -6.47% (inactive). Take `O=C(CCCN1C(=O)c2cccc3cccc(c23)C1=O)N1CCc2ccccc2C1`: the AC50 is 5.01 µM (active).

As to `Cc1ccc(Cn2cnc3c(nnn3Cc3ccc(Cl)cc3)c2=O)cc1`, the AC50 is 3.16 µM (active). Regarding `COc1ccc(CCC(C)Nc2cccc(F)c2)cc1` (centres undefined), the “activity, negative = inhibition” value is 18.9% (inactive). As to `C[C@@H](C(=O)Nc1ccc2ccccc2c1)[C@@H]1C[C@@]1(C)[C@@H](NC(=O)OCc1ccccc1)c1ccccc1`, the AC50 was 7.94 µM (active). As for `COc1ccc(CC(=O)NCCN2CCCC2)cc1`, the “activity, negative = inhibition” value is 0.907% (inactive). Same read-out and setting: next, `CC1CCOC2(O1)C(=O)N(CN1CCN(c3ccccc3F)CC1)c1ccccc12` (centres undefined): -17.6% (inactive).

As for `CCCCSCc1nc2nc(Cl)c(Cl)nc2[nH]1`, the activity, negative = inhibition was -27.9% [at 11.4 µM] (inactive).

With `CC1CCCC(C)N1CCNC(=O)Cn1nc(-c2ccccc2)ccc1=O` (centres undefined), the “activity, negative = inhibition” value is -23.7% (inactive). On the same count and under the same terms, next, `CCCCCOc1ccc(NC(=O)C(=O)NCCC2=CCCCC2)cc1`: 3.45% (inactive); `COc1ccc(C2=NOC(C(=O)NCc3ccco3)C2)cc1OC` (centres undefined): -25.1% (inactive).

As for `CN(Cc1ccco1)c1ccnc(-c2cccnc2)n1`, the AC50 was 12.6 µM (active). `Cc1ccc(C(=O)CNc2nc3c(c(=O)[nH]c(=O)n3C)n2Cc2ccccc2)cc1`: the concentration at half-maximal activity (AC50) was 5.01 µM (active). Turning to `COC(=O)Cn1c(=O)c2c(nc(Br)n2Cc2ccccc2Cl)n(C)c1=O`, the “activity, negative = inhibition” value is -4.19% [at 2.29 µM] (inactive). For `Cc1ccccc1-c1nc(CS(=O)CC(=O)NCCCN(C)c2ccccc2)c(C)o1` (centres undefined), the AC50 was 3.98 µM (active). The same measure, in the same setting: next, `COc1ccc(CCn2c(=N)c(C(=O)NCc3ccco3)cc3c(=O)n4ccccc4nc32)cc1`: 14.1 µM (active).

As for `COc1ccccc1-c1cncnc1-n1ccnc1`, the AC50 is 0.251 µM (active). As for `COCCCNC(=O)C(=O)N/N=C/c1ccc(OCC(=O)Nc2cccc(Cl)c2C)c(OC)c1`, the activity, negative = inhibition is 7.9% [at 2.29 µM] (inactive). On to `N#CCCn1c(=O)c(-c2ccc(Cl)cc2)nc2cnc(Oc3cccc(Cl)c3)nc21`, for which the “activity, negative = inhibition” value was -0.801% (inactive). As for `FC(F)(F)c1cc(CN2CCCC3(CCNCC3)C2)cc(C(F)(F)F)c1`, the half-maximal activity concentration (AC50) is 7.94 µM (active).

Regarding `O=C(CSc1nc2ccccc2[nH]1)NCCN1CCCCC1`, the “activity, negative = inhibition” value is -14.7% (inactive). With `O=C(Cc1c[nH]c2ccccc12)OCC(=O)c1ccccc1`, the AC50 was 22.4 µM (active). Take `O=[N+]([O-])c1ccc(C=Nc2ccc(Cl)cc2Cl)s1`: the “activity, negative = inhibition” value was -29.3% (inactive). Take `CN(C)C(=O)c1ccc(-c2nc(NCc3ccccc3)c3ccccc3n2)cc1`: the AC50 was 15.8 µM (active).

As to `O=S(=O)(O)c1cc(N=Nc2cccc3ccccc23)c(O)c2ncccc12`, the activity, negative = inhibition was -5.6% [at 11.4 µM] (inactive). On the same count and under the same terms, the value for `O=C(Nc1ccc2ccccc2c1)[C@@H]1C[C@H]1[C@@H](NP(=O)(c1ccccc1)c1ccccc1)c1ccccc1` was -44.6% (inactive); that for `COC(=O)C1C(O)=C(C=NCc2ccccc2)C(=O)CC1(C)C` (centres undefined) was -8.8% (inactive). For `Cc1[nH]n(-c2ccccc2)c(=O)c1CCOC(=O)c1ccc(C(F)(F)F)cc1`, the AC50 is 14.1 µM (active).

As to `COc1ccc(/C=N/NC(=O)c2cc(-c3ccc(C)cc3C)nc3ccccc23)cc1COC(C)=O`, the activity, negative = inhibition is 14.1% [at 0.457 µM] (inactive). With `CS(=O)(=O)Nc1cccc(-c2ccc3ncnc(Nc4ccccc4)c3c2)c1`, the concentration at half-maximal activity (AC50) was 10 µM (active).
